Assay results: the supplement of paper PMC11732987, “Enantioselective OTUD7B fragment discovery through chemoproteomics screening and high-throughput optimisation” (Communications Chemistry, 2025)

What was measured:
Assay in all cases: log2 ratio of Biotin-Ahx-Ub-VS probe labelling (fragment/DMSO); higher = less target engagement (more negative = stronger competition), active = hit call of the paper (q ≤ 0.05, log2 ratio ≤ -1)
Details in all cases: compound concentration: 200 uM; treatment time: 3 h
USP42 = biological target: T1, USP42 (UniProt Q9H9J4)
T1 sequence (whole entry): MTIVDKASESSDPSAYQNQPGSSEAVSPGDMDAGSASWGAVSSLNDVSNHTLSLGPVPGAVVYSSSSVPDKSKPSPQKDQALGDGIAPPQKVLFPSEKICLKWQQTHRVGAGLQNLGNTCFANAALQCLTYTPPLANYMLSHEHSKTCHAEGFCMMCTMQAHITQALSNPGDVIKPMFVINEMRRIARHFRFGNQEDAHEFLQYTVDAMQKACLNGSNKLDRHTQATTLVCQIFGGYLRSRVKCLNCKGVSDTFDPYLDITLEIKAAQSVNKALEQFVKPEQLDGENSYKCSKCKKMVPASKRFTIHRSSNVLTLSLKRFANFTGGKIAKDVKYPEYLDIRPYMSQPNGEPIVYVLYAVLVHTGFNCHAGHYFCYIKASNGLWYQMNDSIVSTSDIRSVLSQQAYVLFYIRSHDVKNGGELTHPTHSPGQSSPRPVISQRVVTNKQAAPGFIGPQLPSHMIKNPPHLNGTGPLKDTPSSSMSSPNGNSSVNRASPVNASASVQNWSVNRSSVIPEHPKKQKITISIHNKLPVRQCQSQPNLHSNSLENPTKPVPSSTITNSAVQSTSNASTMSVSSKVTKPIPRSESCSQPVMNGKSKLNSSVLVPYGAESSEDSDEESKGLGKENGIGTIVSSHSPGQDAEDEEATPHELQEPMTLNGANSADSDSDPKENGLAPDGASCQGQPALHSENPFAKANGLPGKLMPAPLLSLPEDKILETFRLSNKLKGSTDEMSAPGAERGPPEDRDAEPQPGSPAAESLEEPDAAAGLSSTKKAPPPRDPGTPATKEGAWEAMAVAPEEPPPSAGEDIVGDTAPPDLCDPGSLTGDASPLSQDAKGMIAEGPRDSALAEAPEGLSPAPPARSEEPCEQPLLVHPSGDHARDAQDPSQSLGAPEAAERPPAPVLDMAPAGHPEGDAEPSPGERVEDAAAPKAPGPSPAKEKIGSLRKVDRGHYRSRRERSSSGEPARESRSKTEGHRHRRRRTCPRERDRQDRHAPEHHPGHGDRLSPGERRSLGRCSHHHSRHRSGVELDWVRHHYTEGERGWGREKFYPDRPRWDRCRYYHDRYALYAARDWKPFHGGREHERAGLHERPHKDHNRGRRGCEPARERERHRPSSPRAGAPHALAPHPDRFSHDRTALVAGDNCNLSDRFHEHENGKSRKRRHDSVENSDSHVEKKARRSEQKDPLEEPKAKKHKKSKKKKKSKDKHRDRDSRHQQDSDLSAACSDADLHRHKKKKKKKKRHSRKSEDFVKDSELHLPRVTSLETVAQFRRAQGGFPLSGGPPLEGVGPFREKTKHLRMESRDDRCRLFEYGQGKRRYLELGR
How it was run: (§1)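 Labelled DUBs were enriched with NeutrAvidin, digested with LysC and trypsin, and run by diaPASEF LC-MS/MS. The labelling used Biotin-Ahx-Ub-VS at 0.5 µM final for 1 h on HEK293T lysate (495 µg per sample) previously treated in triplicate with fragment at 200 µM or vehicle for 3 h. Values are average log2 fragment/vehicle ratios by unpaired t-test on global-median-normalised Spectronaut quantities of proteins with ≥2 unique peptides.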

USP46 = USP46 (UniProt P62068)
How it was run: as §1

USP47 = biological target: T2, USP47 (UniProt Q96K76)
T2 sequence (whole entry): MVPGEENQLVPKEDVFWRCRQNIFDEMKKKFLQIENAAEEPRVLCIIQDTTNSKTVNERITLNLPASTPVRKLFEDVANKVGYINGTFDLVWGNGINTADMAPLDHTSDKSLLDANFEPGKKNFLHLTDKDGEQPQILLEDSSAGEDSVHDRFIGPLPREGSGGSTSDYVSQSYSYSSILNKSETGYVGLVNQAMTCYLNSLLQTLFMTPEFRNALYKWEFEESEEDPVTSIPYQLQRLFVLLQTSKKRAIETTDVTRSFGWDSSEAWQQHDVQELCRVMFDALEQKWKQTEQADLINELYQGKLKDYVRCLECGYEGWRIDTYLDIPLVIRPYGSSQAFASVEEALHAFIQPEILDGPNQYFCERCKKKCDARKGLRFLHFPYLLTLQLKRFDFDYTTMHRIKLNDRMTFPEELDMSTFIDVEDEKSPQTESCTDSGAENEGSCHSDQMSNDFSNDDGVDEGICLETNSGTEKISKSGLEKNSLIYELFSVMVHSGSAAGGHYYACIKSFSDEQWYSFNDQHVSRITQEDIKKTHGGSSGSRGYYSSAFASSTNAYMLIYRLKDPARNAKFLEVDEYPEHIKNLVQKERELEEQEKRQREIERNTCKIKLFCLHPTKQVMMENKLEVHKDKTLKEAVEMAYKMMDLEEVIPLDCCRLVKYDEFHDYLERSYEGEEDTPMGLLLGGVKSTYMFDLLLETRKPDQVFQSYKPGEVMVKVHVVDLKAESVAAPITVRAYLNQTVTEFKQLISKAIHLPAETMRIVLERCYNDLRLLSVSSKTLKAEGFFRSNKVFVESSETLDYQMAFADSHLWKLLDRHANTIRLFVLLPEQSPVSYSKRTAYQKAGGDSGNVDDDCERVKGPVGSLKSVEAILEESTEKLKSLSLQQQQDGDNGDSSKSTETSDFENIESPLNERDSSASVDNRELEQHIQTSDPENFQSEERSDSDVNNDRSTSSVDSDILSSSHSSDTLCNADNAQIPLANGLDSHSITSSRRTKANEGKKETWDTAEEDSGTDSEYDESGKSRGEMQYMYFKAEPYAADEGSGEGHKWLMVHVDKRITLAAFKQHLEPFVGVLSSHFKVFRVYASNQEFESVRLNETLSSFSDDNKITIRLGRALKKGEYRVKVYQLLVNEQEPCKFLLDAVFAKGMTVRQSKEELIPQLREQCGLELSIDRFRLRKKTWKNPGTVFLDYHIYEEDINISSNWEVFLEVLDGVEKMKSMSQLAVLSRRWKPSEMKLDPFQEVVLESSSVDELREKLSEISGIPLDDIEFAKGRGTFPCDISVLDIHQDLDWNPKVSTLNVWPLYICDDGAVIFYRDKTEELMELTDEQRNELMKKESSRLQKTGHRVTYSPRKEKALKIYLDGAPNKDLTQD
How it was run: as §1

USP48 = biological target: T3, USP48 (UniProt Q86UV5)
T3 sequence (whole entry): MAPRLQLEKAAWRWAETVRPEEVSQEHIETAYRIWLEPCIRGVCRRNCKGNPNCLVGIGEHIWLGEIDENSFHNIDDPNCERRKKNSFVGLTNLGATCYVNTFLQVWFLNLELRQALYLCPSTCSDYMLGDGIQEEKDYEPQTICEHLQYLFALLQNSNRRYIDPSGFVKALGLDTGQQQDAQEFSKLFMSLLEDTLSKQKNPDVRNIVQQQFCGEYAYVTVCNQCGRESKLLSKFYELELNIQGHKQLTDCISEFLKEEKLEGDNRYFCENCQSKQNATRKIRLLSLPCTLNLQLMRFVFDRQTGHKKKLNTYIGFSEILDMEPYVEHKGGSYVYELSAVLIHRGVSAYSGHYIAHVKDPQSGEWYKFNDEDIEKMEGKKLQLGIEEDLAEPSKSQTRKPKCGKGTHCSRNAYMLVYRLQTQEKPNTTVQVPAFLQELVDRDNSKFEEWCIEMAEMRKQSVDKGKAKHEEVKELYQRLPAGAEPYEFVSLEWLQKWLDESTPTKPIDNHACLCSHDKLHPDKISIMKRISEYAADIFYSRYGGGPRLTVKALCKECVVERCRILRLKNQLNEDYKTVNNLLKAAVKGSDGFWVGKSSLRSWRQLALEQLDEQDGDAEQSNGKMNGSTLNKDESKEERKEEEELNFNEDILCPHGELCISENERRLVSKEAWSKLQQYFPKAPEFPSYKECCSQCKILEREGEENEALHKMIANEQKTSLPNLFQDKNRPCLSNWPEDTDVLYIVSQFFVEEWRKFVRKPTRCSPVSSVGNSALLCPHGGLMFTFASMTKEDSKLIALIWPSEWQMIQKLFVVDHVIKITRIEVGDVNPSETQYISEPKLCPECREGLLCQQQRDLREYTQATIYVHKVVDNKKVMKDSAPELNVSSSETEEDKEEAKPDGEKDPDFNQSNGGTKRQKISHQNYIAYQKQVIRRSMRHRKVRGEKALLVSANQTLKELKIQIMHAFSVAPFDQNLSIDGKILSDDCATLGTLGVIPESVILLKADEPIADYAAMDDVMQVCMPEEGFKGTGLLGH
How it was run: as §1

USP5 = biological target: T4, USP5 (UniProt P45974)
T4 sequence (whole entry): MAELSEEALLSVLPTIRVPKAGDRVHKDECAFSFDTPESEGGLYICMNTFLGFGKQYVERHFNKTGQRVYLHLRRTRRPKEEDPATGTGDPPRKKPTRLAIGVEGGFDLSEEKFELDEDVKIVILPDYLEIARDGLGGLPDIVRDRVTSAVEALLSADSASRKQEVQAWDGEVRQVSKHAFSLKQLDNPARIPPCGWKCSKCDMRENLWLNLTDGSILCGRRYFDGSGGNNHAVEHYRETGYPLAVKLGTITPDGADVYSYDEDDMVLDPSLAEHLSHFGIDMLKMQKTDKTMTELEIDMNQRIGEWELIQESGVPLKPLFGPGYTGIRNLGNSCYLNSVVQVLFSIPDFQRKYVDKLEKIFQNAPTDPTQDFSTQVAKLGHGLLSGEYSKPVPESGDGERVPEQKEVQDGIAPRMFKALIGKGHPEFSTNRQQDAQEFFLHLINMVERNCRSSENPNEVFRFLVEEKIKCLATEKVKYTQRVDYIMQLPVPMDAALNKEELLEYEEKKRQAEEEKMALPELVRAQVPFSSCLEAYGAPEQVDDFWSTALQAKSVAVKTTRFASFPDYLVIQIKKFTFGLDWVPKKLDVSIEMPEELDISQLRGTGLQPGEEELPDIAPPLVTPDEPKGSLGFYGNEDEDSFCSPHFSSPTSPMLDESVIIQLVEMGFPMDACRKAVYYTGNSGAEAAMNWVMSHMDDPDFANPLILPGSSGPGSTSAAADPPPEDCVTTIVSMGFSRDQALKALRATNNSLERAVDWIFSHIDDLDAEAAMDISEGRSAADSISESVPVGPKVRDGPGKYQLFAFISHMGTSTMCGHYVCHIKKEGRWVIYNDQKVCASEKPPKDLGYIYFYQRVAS
How it was run: as §1

USP54 = USP54 (UniProt Q70EL1)
How it was run: as §1

USP7 = USP7 (UniProt Q93009)
How it was run: as §1

USP8 = biological target: T5, USP8 (UniProt P40818)
T5 sequence (whole entry): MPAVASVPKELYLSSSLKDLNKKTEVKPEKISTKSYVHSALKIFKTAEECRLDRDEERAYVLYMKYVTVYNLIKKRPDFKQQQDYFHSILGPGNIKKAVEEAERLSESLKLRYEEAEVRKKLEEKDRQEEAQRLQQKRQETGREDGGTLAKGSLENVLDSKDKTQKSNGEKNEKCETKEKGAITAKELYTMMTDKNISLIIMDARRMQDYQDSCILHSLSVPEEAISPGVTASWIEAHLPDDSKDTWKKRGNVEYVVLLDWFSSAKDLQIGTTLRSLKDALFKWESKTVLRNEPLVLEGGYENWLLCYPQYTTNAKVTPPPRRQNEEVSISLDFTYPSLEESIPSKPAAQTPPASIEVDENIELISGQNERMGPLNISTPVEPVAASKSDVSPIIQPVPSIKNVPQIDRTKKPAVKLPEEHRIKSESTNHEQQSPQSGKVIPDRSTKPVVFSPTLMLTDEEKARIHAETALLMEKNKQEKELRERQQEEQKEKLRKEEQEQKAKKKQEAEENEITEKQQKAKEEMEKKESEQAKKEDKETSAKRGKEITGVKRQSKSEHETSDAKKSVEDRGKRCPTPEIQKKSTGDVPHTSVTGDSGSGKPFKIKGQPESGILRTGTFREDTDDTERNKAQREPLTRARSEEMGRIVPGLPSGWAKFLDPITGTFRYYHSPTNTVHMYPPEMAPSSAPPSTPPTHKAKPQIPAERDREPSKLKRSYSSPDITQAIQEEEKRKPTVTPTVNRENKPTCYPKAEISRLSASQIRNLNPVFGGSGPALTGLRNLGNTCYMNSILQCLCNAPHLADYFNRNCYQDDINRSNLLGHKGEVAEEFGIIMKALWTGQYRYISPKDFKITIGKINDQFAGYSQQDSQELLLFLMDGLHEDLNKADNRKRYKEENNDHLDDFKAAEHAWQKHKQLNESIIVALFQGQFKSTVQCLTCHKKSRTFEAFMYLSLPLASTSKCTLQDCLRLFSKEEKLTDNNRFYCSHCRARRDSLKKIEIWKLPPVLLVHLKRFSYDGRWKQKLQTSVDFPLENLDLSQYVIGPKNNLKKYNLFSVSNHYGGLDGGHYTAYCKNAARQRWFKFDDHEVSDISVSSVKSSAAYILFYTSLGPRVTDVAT
How it was run: as §1

USP9X = USP9X (UniProt Q93008)
How it was run: as §1

UniProt O00487 = biological target: UniProt O00487
How it was run: as §1

Measured: log2 ratio of Biotin-Ahx-Ub-VS probe labelling

Sequence of USP9X (Q93008 whole entry): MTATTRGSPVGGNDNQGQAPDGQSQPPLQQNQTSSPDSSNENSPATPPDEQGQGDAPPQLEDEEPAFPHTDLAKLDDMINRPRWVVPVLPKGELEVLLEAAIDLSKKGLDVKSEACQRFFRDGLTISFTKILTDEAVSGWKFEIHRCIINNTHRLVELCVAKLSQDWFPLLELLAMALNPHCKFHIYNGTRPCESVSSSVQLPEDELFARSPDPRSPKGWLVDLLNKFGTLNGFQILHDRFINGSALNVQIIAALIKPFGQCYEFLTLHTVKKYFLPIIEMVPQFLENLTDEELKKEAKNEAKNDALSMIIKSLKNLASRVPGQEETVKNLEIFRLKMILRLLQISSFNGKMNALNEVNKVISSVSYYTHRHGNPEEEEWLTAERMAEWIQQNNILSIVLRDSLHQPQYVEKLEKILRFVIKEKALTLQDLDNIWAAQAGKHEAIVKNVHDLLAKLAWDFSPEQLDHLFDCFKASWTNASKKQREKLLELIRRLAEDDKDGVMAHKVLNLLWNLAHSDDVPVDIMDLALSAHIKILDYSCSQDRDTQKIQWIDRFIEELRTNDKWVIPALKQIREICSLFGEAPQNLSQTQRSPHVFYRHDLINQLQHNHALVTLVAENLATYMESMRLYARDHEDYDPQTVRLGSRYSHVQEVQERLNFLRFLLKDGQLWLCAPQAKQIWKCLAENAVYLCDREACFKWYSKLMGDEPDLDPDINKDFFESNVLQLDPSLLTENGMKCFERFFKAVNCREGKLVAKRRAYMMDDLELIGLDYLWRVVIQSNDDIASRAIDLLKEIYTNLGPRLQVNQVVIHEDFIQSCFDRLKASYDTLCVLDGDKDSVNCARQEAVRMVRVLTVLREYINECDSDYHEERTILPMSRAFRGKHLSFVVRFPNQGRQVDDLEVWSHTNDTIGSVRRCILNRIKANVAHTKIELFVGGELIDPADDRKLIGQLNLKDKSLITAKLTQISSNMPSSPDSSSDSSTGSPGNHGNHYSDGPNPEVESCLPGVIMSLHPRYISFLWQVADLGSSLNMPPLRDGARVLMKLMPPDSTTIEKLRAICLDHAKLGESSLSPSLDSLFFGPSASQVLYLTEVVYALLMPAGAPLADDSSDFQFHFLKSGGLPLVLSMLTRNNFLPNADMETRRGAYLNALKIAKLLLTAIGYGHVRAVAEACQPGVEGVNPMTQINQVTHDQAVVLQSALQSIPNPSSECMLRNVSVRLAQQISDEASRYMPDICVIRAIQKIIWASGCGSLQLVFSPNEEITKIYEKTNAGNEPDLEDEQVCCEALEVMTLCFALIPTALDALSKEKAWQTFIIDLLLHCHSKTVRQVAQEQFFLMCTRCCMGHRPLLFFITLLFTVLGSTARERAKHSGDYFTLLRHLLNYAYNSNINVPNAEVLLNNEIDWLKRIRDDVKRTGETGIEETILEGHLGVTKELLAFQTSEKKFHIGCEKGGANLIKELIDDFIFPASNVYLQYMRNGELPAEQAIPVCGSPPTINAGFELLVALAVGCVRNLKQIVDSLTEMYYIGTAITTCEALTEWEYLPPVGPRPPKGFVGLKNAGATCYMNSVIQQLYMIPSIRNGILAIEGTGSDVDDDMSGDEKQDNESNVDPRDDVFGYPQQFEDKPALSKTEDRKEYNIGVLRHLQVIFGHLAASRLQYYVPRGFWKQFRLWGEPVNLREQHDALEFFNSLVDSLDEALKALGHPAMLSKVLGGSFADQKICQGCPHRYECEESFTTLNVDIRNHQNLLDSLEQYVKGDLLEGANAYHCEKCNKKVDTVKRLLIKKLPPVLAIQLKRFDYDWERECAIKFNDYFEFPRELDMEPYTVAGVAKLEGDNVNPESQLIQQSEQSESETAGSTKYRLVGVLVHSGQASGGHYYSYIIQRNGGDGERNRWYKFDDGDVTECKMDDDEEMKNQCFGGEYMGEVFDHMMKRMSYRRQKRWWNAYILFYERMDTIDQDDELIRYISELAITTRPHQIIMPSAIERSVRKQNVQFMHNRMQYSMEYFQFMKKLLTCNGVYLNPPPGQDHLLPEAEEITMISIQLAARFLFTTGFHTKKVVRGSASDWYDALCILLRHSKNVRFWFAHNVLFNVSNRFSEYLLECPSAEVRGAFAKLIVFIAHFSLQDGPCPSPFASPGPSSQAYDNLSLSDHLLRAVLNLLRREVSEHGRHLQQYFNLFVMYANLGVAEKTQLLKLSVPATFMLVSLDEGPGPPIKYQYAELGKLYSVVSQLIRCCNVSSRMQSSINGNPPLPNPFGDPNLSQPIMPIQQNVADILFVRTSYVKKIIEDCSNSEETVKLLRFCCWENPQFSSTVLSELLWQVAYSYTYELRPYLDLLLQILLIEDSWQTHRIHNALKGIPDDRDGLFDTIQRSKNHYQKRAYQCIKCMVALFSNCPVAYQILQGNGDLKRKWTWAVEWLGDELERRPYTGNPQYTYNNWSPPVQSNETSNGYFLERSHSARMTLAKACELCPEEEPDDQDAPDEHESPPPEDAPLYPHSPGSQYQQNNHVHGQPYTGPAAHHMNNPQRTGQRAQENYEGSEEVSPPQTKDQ
Sequence of UniProt O00487 (O00487 whole entry): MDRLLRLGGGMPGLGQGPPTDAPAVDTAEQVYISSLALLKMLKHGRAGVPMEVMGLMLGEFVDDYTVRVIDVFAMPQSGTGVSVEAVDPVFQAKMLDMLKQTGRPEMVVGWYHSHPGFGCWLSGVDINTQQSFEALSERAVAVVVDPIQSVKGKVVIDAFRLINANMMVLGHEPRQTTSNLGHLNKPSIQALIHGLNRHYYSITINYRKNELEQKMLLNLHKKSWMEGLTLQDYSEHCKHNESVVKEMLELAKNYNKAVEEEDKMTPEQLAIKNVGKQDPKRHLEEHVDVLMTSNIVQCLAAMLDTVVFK
Sequence of USP46 (P62068 whole entry): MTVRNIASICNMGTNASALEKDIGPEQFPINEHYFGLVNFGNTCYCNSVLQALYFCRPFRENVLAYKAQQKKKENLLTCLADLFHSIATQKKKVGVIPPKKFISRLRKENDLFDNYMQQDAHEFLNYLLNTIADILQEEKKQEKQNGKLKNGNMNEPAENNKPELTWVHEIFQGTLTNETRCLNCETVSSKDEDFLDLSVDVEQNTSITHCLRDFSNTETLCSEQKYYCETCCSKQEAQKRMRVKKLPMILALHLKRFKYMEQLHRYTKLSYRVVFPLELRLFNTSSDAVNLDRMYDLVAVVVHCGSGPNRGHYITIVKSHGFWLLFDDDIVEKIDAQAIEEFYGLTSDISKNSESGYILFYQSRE
Sequence of USP7 (Q93009 whole entry, looked up): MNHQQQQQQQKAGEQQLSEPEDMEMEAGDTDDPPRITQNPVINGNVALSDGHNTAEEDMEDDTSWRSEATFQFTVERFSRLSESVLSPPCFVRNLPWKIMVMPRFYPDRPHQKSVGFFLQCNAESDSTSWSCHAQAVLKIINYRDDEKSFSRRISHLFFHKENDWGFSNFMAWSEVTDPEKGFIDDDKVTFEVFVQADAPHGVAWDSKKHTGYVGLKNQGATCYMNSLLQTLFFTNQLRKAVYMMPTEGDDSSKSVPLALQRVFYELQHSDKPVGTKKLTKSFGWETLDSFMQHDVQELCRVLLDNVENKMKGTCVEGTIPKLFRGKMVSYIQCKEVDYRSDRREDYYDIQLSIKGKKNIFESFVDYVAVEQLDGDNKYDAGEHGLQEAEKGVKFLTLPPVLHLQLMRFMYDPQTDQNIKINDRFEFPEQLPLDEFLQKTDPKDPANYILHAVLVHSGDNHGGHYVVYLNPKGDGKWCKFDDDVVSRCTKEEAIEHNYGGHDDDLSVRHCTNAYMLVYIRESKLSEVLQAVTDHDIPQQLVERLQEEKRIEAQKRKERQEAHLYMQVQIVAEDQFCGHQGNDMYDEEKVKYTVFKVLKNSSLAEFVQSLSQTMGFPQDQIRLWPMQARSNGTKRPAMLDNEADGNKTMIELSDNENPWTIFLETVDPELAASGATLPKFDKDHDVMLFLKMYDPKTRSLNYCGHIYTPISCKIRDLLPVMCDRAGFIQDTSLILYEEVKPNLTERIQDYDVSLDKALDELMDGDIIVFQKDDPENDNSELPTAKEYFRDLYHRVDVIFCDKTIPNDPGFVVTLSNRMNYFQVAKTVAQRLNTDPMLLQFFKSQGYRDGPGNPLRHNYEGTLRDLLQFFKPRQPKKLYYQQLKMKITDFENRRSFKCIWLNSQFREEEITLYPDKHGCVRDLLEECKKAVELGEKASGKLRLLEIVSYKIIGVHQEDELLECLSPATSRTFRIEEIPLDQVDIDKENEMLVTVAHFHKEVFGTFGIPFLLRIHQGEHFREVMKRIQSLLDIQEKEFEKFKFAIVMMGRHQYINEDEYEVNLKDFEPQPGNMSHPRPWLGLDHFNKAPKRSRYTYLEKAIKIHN

O=C(CCl)N1CCc2ccccc2C(O)C1 (stereo not given)
inactive: USP42 0.325 | USP46 -0.184 | USP47 0.0442 | USP48 -0.682 | USP5 -0.103 | USP54 0.265 | USP7 -0.687 | USP8 -0.372 | USP9X -0.333 | UniProt O00487 -0.0272

O=C(CCl)NCc1ccc(Cl)cc1
inactive: USP42 0.175 | USP46 -0.0156 | USP47 -0.0592 | USP48 0.107 | USP5 -0.0207 | USP54 -0.625 | USP7 -0.206 | USP8 0.105 | USP9X 0.00725 | UniProt O00487 -0.0216

Cc1cccc(C(CNC(=O)CCl)N2CCOCC2)c1.Cl (stereo not given)
inactive: USP42 -0.208 | USP46 0.086 | USP47 0.268 | USP48 -0.106 | USP5 -0.22 | USP54 -0.0536 | USP7 -0.244 | USP8 -0.417 | USP9X -0.0494 | UniProt O00487 0.181
